Laboratory results as given in PubChem BioAssay (NCI).
This is part of a sample that, as a whole, favours compounds with a hit. Of some 79,000 tested, about 15% had one in any assay. Cut-off read from the data, not from the text of the source: active = growth inhibition above about 70%; inactive = the rest.

How the values were obtained:
[1] = NCI Yeast Anticancer Drug Screen. Data for the rad50 strain (AID 155);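 note: 0% = growth of vehicle-only cultures of the same strain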; settings: S. cerevisiae rad50 strain growth inhibition; at 50.0 µM; active compounds read high
Procedure, shortened: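 Relative growth inhibition (compound vs vehicle) was measured in yeast with a defined repair-gene alteration.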

[2] = NCI Yeast Anticancer Drug Screen. Data for the mec2-1 strain (AID 157); settings: S. cerevisiae mec2-1 strain, at 50.0 µM, active compounds read high
Procedure, shortened: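 Growth inhibition is read against vehicle-treated controls after compound exposure of the mec2-1 yeast strain, which is defective in DNA damage repair or cell cycle control.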

[3] = NCI Yeast Anticancer Drug Screen. Data for the sgs1 mgt1 strain (AID 161);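 note: 0% = growth of cultures given vehicle only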; settings: S. cerevisiae sgs1 mgt1 strain, at 50.0 µM, active compounds read high
Procedure, shortened: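 Yeast cells carrying a defined DNA-repair defect were exposed to test compounds. Growth inhibition was measured relative to vehicle-treated controls.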

[4] = NCI Yeast Anticancer Drug Screen. Data for the cln2 rad14 strain (AID 165);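 note: 0% = growth equal to vehicle treated cultures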; settings: S. cerevisiae cln2 rad14 strain, at 50.0 µM, active compounds read high
Procedure, shortened: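 Growth inhibition, relative to vehicle-treated controls, is the read-out. The test organism is a yeast strain with defined genetic alterations, cln2 rad14.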

[5] = NCI Yeast Anticancer Drug Screen. Data for the bub3 strain (AID 167); settings: S. cerevisiae bub3 mutant strain, at 50.0 µM, active compounds read high
Procedure, shortened: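 Screening used yeast with an engineered genetic alteration affecting cell cycle control. Compound-exposed cultures were compared with vehicle cultures, and reduced growth was taken as inhibition.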

[6] = NCI Yeast Anticancer Drug Screen. Data for the mlh1 rad18 strain (AID 175); settings: S. cerevisiae mlh1 rad18 strain growth inhibition; at 50.0 µM; active compounds read high
Procedure, shortened: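 Cells of a genetically altered yeast strain, deficient in DNA damage repair, were treated with compound. Their growth was then compared with that of vehicle-treated cultures to give inhibition.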

Measured: growth inhibition

CC1(c2cccc[n+]2Cc2ccc(Cl)c(Cl)c2)OCCO1
inactive: [1] 6.7% | [2] 1.65% | [3] 0.2% | [4] -18.3% | [5] -2.2% | [6] 14.2%

Cn1c(=O)c2ncn(Cc3ccccc3)c2n(C)c1=O
inactive: [1] 1.8% | [2] 4.4% | [3] 0.85% | [4] 0.75% | [5] -7.75% | [6] 13.2%

CC1OC(n2ccc(=O)[nH]c2=O)C=C(OC(=O)c2ccccc2)C1=O (stereo unspecified)
inactive: [1] 12.2% | [2] -12.2% | [3] -11.4% | [4] -7% | [5] -9.55% | [6] 3.4%

CCCCCCC(C)C(CC)(C(=O)OCC)C(=O)OCC (stereo unspecified)
inactive: [1] -16.1% | [2] 6.55% | [3] -0.2% | [4] 12.1% | [5] -14.3% | [6] 7.65%

COc1ccc(CCc2ccc(OC)c(OCc3ccccc3)c2)cc1COc1ccccc1
inactive: [1] 41.9% | [2] 0.45% | [3] 22.1% | [4] 3.85% | [5] -1.8% | [6] 5.95%

C/C(=C\c1ccccc1)c1ccccc1
inactive: [1] -47.8% | [2] 1.9% | [3] -3.75% | [4] -30.4% | [5] 2.1% | [6] 8.45%

CCOc1c(N=Nc2ccc(Cl)cc2)c(C)nn1C(N)=S
inactive: [1] -19.2% | [2] 16.2% | [3] 12.2% | [4] -12.6% | [5] 36.4% | [6] 44.5%

CC(C)N(C(=O)C12C3C4C5C3C1(C#N)C5C42)C(C)C (stereo unspecified)
inactive: [1] 10.1% | [2] 6.95% | [3] 12.1% | [4] 5.95% | [5] 2.35% | [6] -9.45%

NC(=O)COC(=O)c1c(Cl)nc2sccn12
inactive: [1] 7.55% | [2] 5.1% | [3] -13.9% | [4] 4.75% | [5] 24.6% | [6] 19.1%

CCOC(=O)n1ccnc1
inactive: [1] -6.4% | [2] -5.45% | [3] 1.5% | [4] 8% | [5] 9.05% | [6] -2.95%

Cc1nc(-c2cc3c(ccc4ccccc43)oc2=O)cs1
inactive: [1] 21.5% | [2] -8.85% | [3] -4.45% | [4] 25.8% | [5] -4.4% | [6] -21.5%

NC(N)=N/N=C(/c1nc2ccc([N+](=O)[O-])cc2[nH]c1=O)C(O)c1ccco1 (stereo unspecified)
inactive: [1] 10.1% | [2] -25% | [3] 0.25% | [4] 5.95% | [5] -15.3% | [6] 1.7%

CC(C)NC(=O)OCc1nnn2c1CCC2
inactive: [1] -6.9% | [2] 0.05% | [3] -12.5% | [4] -22.7% | [5] -0.05% | [6] -4.05%

O=C(Nc1ccccc1CCl)Nc1ccccc1CCl (tested in a mixture with another compound)
inactive: [1] 7.6% | [2] 3.35% | [3] -11.4% | [4] 3.65% | [5] -4.1% | [6] 15.4%

Cc1ccc(CSC(=S)NNc2ccccc2)cc1C
inactive: [1] -28.6% | [2] -44.3% | [3] -2.15% | [4] -13.6% | [5] -32.6% | [6] -35.8%

CC1(C)C=C(N2CCCCC2)C(=O)c2ccccc21
inactive: [1] -9.6% | [2] -2.25% | [3] -12.2% | [4] -16.4% | [5] -9.1% | [6] 5.15%

COc1ccc2c(c1)CCN1CCCc3ccc(OC)cc3C21 (stereo unspecified)
inactive: [1] 18.9% | [2] 30.3% | [3] 24.6% | [4] 55.1% | [5] 31.4% | [6] 46.7%

O=C(O)C(S)c1ccc2ccccc2c1 (stereo unspecified)
inactive: [1] 28.6% | [2] 19.9% | [3] 20.2% | [4] 18.6% | [5] 12.3% | [6] 13.2%

Cc1nc(C(F)(F)F)cc(=O)[nH]1
inactive: [1] 7.4% | [2] -3.6% | [3] 15.7% | [4] -1.25% | [5] -5.4% | [6] 51%

O=C1Cn2c(c3c(nc2=O)CCCC3)N1
inactive: [1] -31.1% | [2] -7.3% | [3] -10.3% | [4] -13.7% | [5] -7.95% | [6] 2.1%

Cc1ccc(NC(=O)OCC2CC3C=CC2C3)cc1NC(=O)OCC1CC2C=CC1C2 (stereo unspecified)
inactive: [1] -21.2% | [2] -14.3% | [3] -14.8% | [4] -6.8% | [5] -3.25% | [6] 3.7%

OC1CCSc2ccccc21 (stereo unspecified)
inactive: [1] 28.6% | [2] 10.3% | [3] 23.9% | [4] 9.7% | [5] 23.6% | [6] 23.2%

C[N+](C)(CCCn1ccnc1[N+](=O)[O-])CCCn1ccnc1[N+](=O)[O-]
inactive: [1] -15.3% | [2] -6% | [3] 14.8% | [4] 3.55% | [5] -14.8% | [6] 4.8%

CC1(C#N)C(C#N)(C#N)C1(C#N)C#N
inactive: [1] -0.05% | [2] -3.35% | [3] -10.8% | [4] -13.2% | [5] -30.1% | [6] -21.1%

CC#CCCCC1(C)CCNC1=S (stereo unspecified)
inactive: [1] 13.8% | [2] 10.2% | [3] 30.5% | [4] 21.9% | [5] 0.8% | [6] 24.6%

CC(=O)OCC1OC(n2c(Br)nc3c(N)ncnc32)C2OC(C)(C)OC12 (stereo unspecified)
inactive: [1] 14.3% | [2] 6.2% | [3] 16.4% | [4] -2.7% | [5] 1.3% | [6] -6.55%

NCc1ccccc1F
inactive: [1] -10.2% | [2] -23.9% | [3] 12.3% | [4] 13.7% | [5] -6.75% | [6] 4.15%

CCN1C(=O)/C(=C\c2ccccc2)N=C1C
inactive: [1] 2.45% | [2] -7.35% | [3] 5.55% | [4] -58% | [5] -12.8% | [6] -42%

Cc1ccc(OCc2cccc(Cl)c2)cc1
inactive: [1] 17.8% | [2] -10.4% | [3] 2.5% | [4] -2.9% | [5] -42.1% | [6] -11.3%

C1C[OH+]CCNCC[OH+]CC[OH+]CCN1.[Cl-].[Pt+4]
inactive: [1] -14.5% | [2] -29.2% | [3] 1.55% | [4] -9.05% | [5] 3.5% | [6] -16.2%

CCOC(=O)Nn1c(C)nnc1CC#N
inactive: [1] -3.05% | [2] -2.4% | [3] -8.1% | [4] -16.8% | [5] 0.65% | [6] 18.7%

O=C1C=C(NCCc2ccccc2)c2ccccc2C1=O
inactive: [1] 38.5% | [2] -8.6% | [3] 16.6% | [4] 9.15% | [5] 40.4% | [6] -5.1%

N#Cc1cn(Cc2ccccc2)c2ccccc2c1=O
inactive: [1] -0.3% | [2] -3.15% | [3] 3.95% | [4] 47.9% | [5] 7.3% | [6] 1.15%

c1ccc(-c2cc(-c3ccccc3)nc(-c3ccccc3)c2)cc1
inactive: [1] -7.2% | [2] -4.05% | [3] 10.1% | [4] -33% | [5] 9.65% | [6] 1.6%

Cc1[nH]n(C(=O)c2ccc(Cl)cc2)c(=O)c1/C=C1\C(O)=CC(=O)c2ccccc21
inactive: [1] 31.6% | [2] -6.85% | [3] 18.7% | [4] -19.6% | [5] 30.7% | [6] 16.9%

CCCCC1CC(c2ccc(Cl)cc2)=NO1 (stereo unspecified)
inactive: [1] 26.9% | [2] -7% | [3] 16.6% | [4] -1.55% | [5] 3.75% | [6] 20.2%

COc1ccc(C2COc3cc4c(cc3C2)OCO4)cc1 (stereo unspecified)
inactive: [1] -22.4% | [2] -26.1% | [3] -20.6% | [4] -2.3% | [5] 20.1% | [6] 4.9%

Cc1ccc(C)c2c(CC(=O)O)c[nH]c12
inactive: [1] -4.35% | [2] -11.2% | [3] -5.9% | [4] -15.6% | [5] 6.05% | [6] -2.5%

COc1cccc2c1C(=O)c1c(O)c3c(c(O)c1C2=O)C[C@@](O)(C(C)=O)CC3S(=O)(=O)O (stereo partly specified)
inactive: [1] -14% | [2] -7.45% | [3] -24.4% | [4] -8.85% | [5] -14.9% | [6] 9.7%

CCOC(=O)C1=C(Nc2ccc(Cl)cc2Cl)OC/C1=N\NS(=O)(=O)c1ccc(C)cc1
inactive: [1] -3.95% | [2] 9.25% | [3] 1.2% | [4] -8.6% | [5] -2.45% | [6] 3.3%

CC(=O)N(C)C
inactive: [1] -9.9% | [2] -2.05% | [3] 12.9% | [4] 6% | [5] -2.3% | [6] -6.5%
